An excerpt weighted towards active compounds, which were near 2.4% of everything screened.
D2 ag-1: HTS Assay for Allosteric Agonists of the Human D2 Dopamine Receptor: Primary Screen for Agonists. activation, % at 2 µM. HEK293 T-REx D2 cells, calcium flux agonist mode. actives 0.53% (n = 340,000). AID 485358, 2010;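 active = activation over 3 SD above normal in the single-dose calcium agonist read, cut at about 30% in these data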
Target sequence (P14416 whole entry, looked up): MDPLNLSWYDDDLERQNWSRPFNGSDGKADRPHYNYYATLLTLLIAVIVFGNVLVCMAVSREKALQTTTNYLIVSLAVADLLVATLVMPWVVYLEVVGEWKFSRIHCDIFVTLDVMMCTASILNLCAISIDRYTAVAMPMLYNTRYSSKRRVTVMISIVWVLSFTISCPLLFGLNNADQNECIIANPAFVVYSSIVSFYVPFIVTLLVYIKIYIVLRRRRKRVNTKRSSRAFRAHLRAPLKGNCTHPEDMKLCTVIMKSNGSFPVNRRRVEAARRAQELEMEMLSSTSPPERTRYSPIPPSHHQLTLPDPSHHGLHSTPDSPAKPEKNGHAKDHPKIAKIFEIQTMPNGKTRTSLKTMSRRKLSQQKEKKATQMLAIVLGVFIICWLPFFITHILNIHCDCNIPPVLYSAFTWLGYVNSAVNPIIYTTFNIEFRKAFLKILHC
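Agonism scored from kinetic calcium signal (1 read/sec, 180 s) following compound pin transfer, after a 10 s baseline. Cells: HEK293 Trex line expressing inducible D2 receptor coupled to calcium, dye-loaded after overnight culture at 30 C.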
D2 ag-2: Beta-Arrestin HTS for Positive Allosteric Modulators of the Human D2 Dopamine Receptor: Agonists; D(2) dopamine receptor (Homo sapiens), P14416; DiscoveRx PathHunter D2 beta-arrestin, luminescence, 90 min; 100% = 57 uM dopamine signal; activation, % (test concentration not listed); actives 0.084% (n = 360,000); in the data active = activation above about 40%
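Agonist mode: compounds alone added to overnight-plated D2 PathHunter cells for 90 min at 37 C, with 57 uM final dopamine (EC100) defining full response. Beta-arrestin recruitment detected by chemiluminescent reagent, read after 1 h at ambient temperature.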
D2 PAM-1: Beta-Arrestin HTS for Positive Allosteric Modulators of the Human D2 Dopamine Receptor: Potentiators; DiscoveRx D2 beta-arrestin cells, luminescence, 90 min; 100% = 57 uM dopamine signal; potentiation, % (test concentration not listed); actives 0.23% (n = 360,000); AID 624464, 2012; in the data active = potentiation above about 50%
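PathHunter D2 cells, attached overnight at 37 deg C, received compound in DMSO plus dopamine at EC20 (50 nM final) for 90 min at 37 deg C. Beta-arrestin recruitment was read as luminescence after 1 h with detection reagent at ambient temperature.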
D2 PAM-2: HTS Assay for Positive Allosteric Modulators of the Human D2 Dopamine Receptor: Primary Screen for Potentiators | D(2) dopamine receptor (Homo sapiens), P14416 | HEK293 T-REx D2, calcium flux, EC20 dopamine potentiation | potentiation, % at 10 µM | actives 0.34% (n = 340,000);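 active = potentiation over 3 SD above the plate norm, cut at about 30% in these data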
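Primary screen. Calcium kinetics in induced HEK293 T-REx D2 cells: compound pre-addition 180 s, EC20 dopamine, 180 s more.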
D2 antagonist: HTS Assay for Allosteric Antagonists of the Human D2 Dopamine Receptor: Primary Screen for Antagonists; D(2) dopamine receptor (Homo sapiens), P14416; HEK293 TREx D2 cells, calcium flux, dopamine EC80; inhibition, % at 10 µM; actives 2% (n = 340,000); AID 485344, 2010; in the data active = inhibition above about 30%; inactive = below that, where a call was filed
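Compounds are added to dye-loaded, induced HEK293 T-REx cells coupled to calcium release via D2; after a 3 min kinetic read an EC80 dopamine stimulus is given and fluorescence is recorded for 3 more min.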
Hits are given with their value; i = inactive; ? = inconclusive; nt = no result given.

SMILES | D2 ag-1 | D2 ag-2 | D2 PAM-1 | D2 PAM-2 | D2 antagonist
N/C(=N\OS(=O)(=O)c1ccccc1)c1ccncc1 | i | ? | 96 | i | i
O=C(CC1SC(N2CCCCC2)=NC1=O)Nc1ccc(C(=O)Nc2ccccc2)cc1 (stereo unspecified) | i | i | i | i | i
CN(C(=O)COC(=O)C12CC3CC(CC(C3)C1)C2)c1c(N)n(Cc2ccccc2)c(=O)[nH]c1=O | i | i | i | i | 47
COc1cccc(NC(=O)C2CC(=O)N(c3ccc(Br)cc3)C2)c1 (stereo unspecified) | i | nt | nt | i | nt
O=C(CSc1nnc(C2CC2)n1Cc1ccccc1)c1ccc(S(=O)(=O)N2CCOCC2)cc1 | i | i | i | i | 46.5
COc1cc(-c2nnc(NC(=O)CCS(=O)(=O)c3ccc(F)cc3)o2)cc(OC)c1OC | i | i | i | i | i
Cc1cc(C)n2nc(C(=O)NCCc3ccccc3)nc2n1 | i | i | i | i | i
CC1CCCN(C2=C(Cl)C(=O)N(c3cccc(Cl)c3)C2=O)C1 (stereo unspecified) | i | i | i | i | 44
Cc1cc(C)cc(-n2c(SCC(N)=O)nc3c([nH]c4ccccc43)c2=O)c1 | nt | nt | nt | i | nt
O=C1CC(c2ccco2)CC(O)=C1C=NCCN1CCN(C2CC(=O)N(c3ccccc3)C2=O)CC1 (stereo unspecified) | i | i | i | 47 | i
COc1ccc(-c2cc(C(=O)Oc3ccc(Br)cc3)c3ccccc3n2)cc1 | nt | nt | nt | i | nt
COc1cccc(NC(=O)CNC(=O)Cn2c(C)cc3ccccc3c2=O)c1 | i | nt | nt | i | nt
Cc1cccc(N2CCN(Cc3ccoc3)CC2)c1C | i | i | i | i | 67
COc1ccc(C2Nc3ccc(Br)cc3C(c3ccccc3)N2CC(=O)O)cc1 (stereo unspecified) | i | i | i | i | 61.2
O=C(NCCN1CCc2ccccc2C1)C1CC(=O)N(C2CCCC2)C1 (stereo unspecified) | i | i | i | i | 33
COCc1cc(=O)n2[nH]c(SC)nc2n1 | i | i | i | 36 | i
COc1cc(C(=O)OCc2ccccc2C#N)ccc1OCC(=O)N1CCOCC1 | i | i | i | i | i
CCCOC(=S)NC(=O)c1sc2ccccc2c1Cl | i | i | i | i | 30.9
CC(CCc1ccccc1)NC(=O)C(=O)Nc1ccccc1 (stereo unspecified) | i | i | i | i | 72
N/C(Cc1ccc(Cl)cc1)=N\OC(=O)c1cccc2ccccc12 | i | ? | 86 | i | i
N/C(COc1ncn(-c2ccccc2)n1)=N\S(=O)(=O)c1ccc(Cl)cc1Cl | i | i | i | 32 | i
COc1ccc(-c2noc(-c3ccco3)n2)cc1OC | i | i | i | 36 | i
COc1cc(C(=O)NCC(=O)N/N=C(\C)Cc2ccccc2)cc(OC)c1OC | i | i | i | 37 | i
Cc1ccc(S(=O)(=O)N2CCC(C(=O)NCCc3ccccn3)CC2)cc1 | i | i | i | i | 42.6
COc1ccc(CCNC(=O)CSc2nc(-c3ccc(F)cc3)cc(C(F)(F)F)n2)cc1OC | nt | nt | nt | i | nt
SMILES | D2 ag-1 | D2 ag-2 | D2 PAM-1 | D2 PAM-2 | D2 antagonist
O=C(NCCCn1ccnc1)C(=O)NCC(c1ccco1)N1CCN(c2ccc(F)cc2)CC1 (stereo unspecified) | i | i | i | i | i
Cc1ccc(NC(=O)COc2ccccc2)c(NC(=O)c2ccccc2C)c1 | nt | i | i | nt | nt
O=C(c1cccs1)N1CCN(c2ccc(F)cc2)CC1 | i | i | i | i | i
CCc1ccc(NC(=O)CC2C(=O)N(c3ccc(Cl)cc3)C(=O)N2Cc2ccco2)cc1 (stereo unspecified) | i | nt | nt | nt | nt
Cc1ccc(C)c(NC(=O)c2cc(S(=O)(=O)N3CCCc4ccccc43)ccc2F)c1 | i | nt | nt | i | nt
CN(C(=O)CSc1nnc(-c2ccccc2)n1C)C1CCS(=O)(=O)C1 (stereo unspecified) | i | i | i | i | i
Cc1ccc(NC(=O)Cn2cc(S(=O)(=O)c3ccc(C)cc3)c(=O)c3cc4c(cc32)OCO4)cc1 | i | nt | nt | i | nt
O=C(COC(=O)c1ccc(O)cc1)NCc1ccc2c(c1)OCO2 | i | i | i | i | i
Cc1[nH]n2c(=O)c3c(nc2c1-c1ccccc1)CCC3 | i | i | i | i | 35.9
CCOC(=O)N1N=C(CC)CC1(O)C(F)(F)F (stereo unspecified) | i | i | i | 38 | i
CCN1CCN(P2(=O)C=C(c3ccccc3)OC(c3ccccc3)=C2)CC1 | i | i | i | i | 84.1
CC(=O)Nc1ccc(S(=O)(=O)Nc2ccc(F)c([N+](=O)[O-])c2)cc1 | i | i | i | i | 43
COC(=O)c1cc(Cl)ccc1NC(=O)Cn1c(C)cc(C)c(C#N)c1=O | i | nt | nt | i | nt
COc1cccc(OCc2cc(C(=O)NC(C)c3cnn(C)c3C)no2)c1 (stereo unspecified) | i | i | i | i | i
CCOc1ccc(OCC)c(NS(=O)(=O)c2c(C(=O)N3CCC(C)CC3)c(C)n(C)c2C)c1 | i | nt | nt | i | nt
c1ccc(-c2csc(=Nc3cccnc3)n2CC2CCCO2)cc1 (stereo unspecified) | i | i | i | i | 30
CCn1cc(C(=O)NCCc2ccc(Cl)cc2)c(=O)c2cc(S(=O)(=O)N3CCC(C)CC3)ccc21 | i | nt | nt | i | nt
CCCN1CCc2nc(N3CCN(c4ncccn4)CC3)ncc2C1 | nt | nt | nt | i | nt
O=C(c1ccc([N+](=O)[O-])o1)N1CCN(Cc2ccccc2)CC1 | i | i | i | i | i
CC1(C(=O)NS(=O)(=O)c2ccc(Br)cc2)CCN1C(=O)c1cccc(F)c1 (stereo unspecified) | nt | i | i | nt | nt
COc1ccc(CC(=O)NCC(c2cccs2)S(=O)(=O)c2ccc(Cl)cc2)cc1 (stereo unspecified) | i | nt | nt | i | nt
COCCNC(=O)CCCn1c(SCC(=O)c2ccc(Br)cc2)nc2c(sc3ccccc32)c1=O | i | nt | nt | i | nt
CCN1CCN(CCOc2cccc(Cl)c2Cl)CC1 | i | i | i | i | i
CCN(c1ccccc1)S(=O)(=O)c1ccc(Cl)c(C(=O)NCC2CCCO2)c1 (stereo unspecified) | i | i | i | 31 | i
O=C(Cn1c(=O)oc2cc(S(=O)(=O)NCc3ccccc3)ccc21)NCc1ccccc1Cl | i | nt | nt | i | nt
NS(=O)(=O)c1ccc(CCNC(=O)CNC(=O)c2ccc(Br)o2)cc1 | i | i | i | i | 66
CCOC(=O)c1c(-c2ccc(OC)cc2)cn2ccccc12 | i | i | i | i | 62
COc1cccc(-n2c(SCC(=O)NCc3ccco3)nnc2-c2c[nH]c3ccccc23)c1 | i | i | i | i | 48
COc1ccc(N2CCN(Cc3cccn3-c3nnc(N4CCN(C5CCCCC5)CC4)s3)CC2)cc1 | i | nt | nt | i | nt
COc1ccc(CNC(=O)c2nc(Cn3nc(C)c(Br)c3C)no2)cc1OC | i | nt | nt | i | nt
